Source: PubChem BioAssay (NCI)
The panel holds about 83,000 compounds, 20% with a hit somewhere; the sample as a whole holds those more often.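 Step 1: grow cells in 96-well plates. Step 2: add test compound at a single concentration. Step 3: incubate 48 h. Step 4: record percent growth.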 Unmarked numbers belong to inactive results. Calls of active or inactive are those of the source. How the source made its calls: active means growth percent below 10; inactive means the rest.

Experiments:
Assay in all cases: NCI-60 one-dose screen, 48 h (100 = growth as untreated, 0 = no growth, -100 = all killed)
Conditions in all cases: 10 µM unless noted
OVCAR-8 ovarian = test system: OVCAR-8 ovarian
OVCAR-4 ovarian = test system: OVCAR-4 ovarian
IGROV1 ovarian = test system: IGROV1 ovarian
OVCAR-3 ovarian = test system: OVCAR-3 ovarian
HS 578T breast = test system: HS 578T breast
NCI/ADR-RES ovarian = test system: NCI/ADR-RES ovarian
T-47D breast = test system: T-47D breast
SK-OV-3 ovarian = test system: SK-OV-3 ovarian
OVCAR-5 ovarian = test system: OVCAR-5 ovarian

Row | SMILES | growth (OVCAR-8 ovarian) | growth (OVCAR-4 ovarian) | growth (IGROV1 ovarian) | growth (OVCAR-3 ovarian) | growth (HS 578T breast) | growth (NCI/ADR-RES ovarian) | growth (T-47D breast) | growth (SK-OV-3 ovarian) | growth (OVCAR-5 ovarian)
1 | O=c1c(-c2nc3ccccc3[nH]2)cc2ccccc2n1Cc1cn(Cc2ccc(N3CCOCC3)cc2)nn1 | 37.4% | 6.82% (active) | 40% | 83.5% | 74.7% | 68.8% | 71.4% | – | –
2 | C=C[C@@H]1CCC/C=C/[C@@H]2C[C@H](O)C[C@H]2[C@H](O)/C=C/C(=O)O1 | 21.4% | 23.8% | 11.8% | -30.8% (active) | 31.3% | 1.8% (active) | -40.9% (active) | 20.5% | –
3 | CN1C(=O)N(C)C2(c3ccccc3)n3c(s/c(=C\c4ccccc4)c3=O)=NNC12c1ccccc1 (stereo not given) | 96.8% | 100% | 97.9% | 103% | 102% | 88.3% | 81.9% | – | 99.9%
4 | CCOc1cccc(/C=N/NC(=O)C(=O)Nc2cccc(C(F)(F)F)c2)c1O | 25.6% | – | 25.3% | 29.3% | 69.3% | 9.74% (active) | 30.9% | 49.2% | 47.4%
5 | CN1C(=O)N(C)C2C1NN=c1s/c(=C\c3ccc([N+](=O)[O-])cc3)c(=O)n12 (stereo not given) | 81.1% | 82.2% | 57.4% | 22.7% | 67.5% | 61.5% | 66.5% | – | 86.1%
6 | C=C1C(=O)O[C@H]2[C@H]1CC/C(COC(=O)/C=C\C(=O)O)=C\CC[C@@]1(C)O[C@@H]21 | 101% | 113% | 107% | 113% | 103% | 101% | 100% | – | 93.8%
7 | COc1cc(C2C3=C(COC3=O)N(CCO)c3cc4c(cc32)OCCO4)cc(OC)c1O (stereo not given) | 27.4% | 40.3% | 27.1% | -31% (active) | 21.9% | 82.9% | 33.4% | 24.5% | –
8 | O=C(CN1C=NC2C(N3CCOCC3)=NC=NC21)c1ccc(Br)cc1 (stereo not given) | 100% | 97% | 95.6% | 108% | 102% | 103% | 101% | – | 99%
9 | CN1C(=O)N(C)C2C1NN=c1s/c(=C\c3ccc(Cl)cc3Cl)c(=O)n12 (stereo not given) | 27.2% | 36.9% | 16.4% | 3.93% (active) | 23% | 14.9% | 72.1% | – | 32.5%
10 | COc1ccc2[nH]c(O)c(N=NC(=O)c3oc4ccccc4c3C)c2c1 | 37.8% | -52.8% (active) | 6.33% (active) | -65.5% (active) | 25.5% | 30.5% | -39.2% (active) | – | 41.7%
11 | COc1ccc(CSc2nnc(SCC(=O)Nc3ccc(Cl)cc3)s2)cc1 | 84.4% | – | 63.6% | 91.2% | 75.6% | 47.6% | 67.2% | 103% | 90.6%
12 | CCCCN1CCN(c2ccc3nc(-c4ccc5nc(-c6ccc(C(F)(F)F)cc6)[nH]c5c4)[nH]c3c2)CC1 | -40.5% (active) | -84.2% (active) | -82.3% (active) | -96.7% (active) | -64.3% (active) | 54.8% | -37.3% (active) | – | -89.2% (active)
13 | O=C1c2ccc3c4c(ccc(c24)C(=O)N1CCCCO)C(=O)N(CCCCO)C3=O | 75.4% | 42.4% | 86.2% | 32.9% | 78.2% | 82.2% | 87.3% | 85.1% | 106%
14 | O=C(CSc1ncccc1C(=O)O)Nc1ccc(Oc2ccccc2)cc1 | 103% | 89.4% | 104% | 109% | 92% | 100% | 103% | 100% | 108%
15 | CN1C(=O)N(C)C2C1NN=c1s/c(=C\c3c[nH]c4ccccc34)c(=O)n12 (stereo not given) | 24.1% | 103% | 18.7% | 8.1% (active) | 18.7% | 15.6% | 82.6% | – | 42.7%
16 | Clc1ccc(COc2ccc(Nc3ncnc4onc(-c5ccccc5)c34)cc2)cc1 | 92.2% | 7.69% (active) | 83.4% | 92.8% | 82.1% | 77% | 77% | – | 92.8%
17 | Fc1cccc(COc2ccc(Nc3ncnc4onc(-c5ccccc5)c34)cc2)c1 | 29.2% | 43.3% | 24.5% | 0.458% (active) | -16.7% (active) | 46.5% | 45.4% | – | 9.86% (active)
18 | COc1ccc(-c2c(-c3ccc(OC)c(O)c3)cnc3ncnn23)cc1 | 101% | 104% | 110% | 112% | 104% | 102% | 103% | 110% | –
19 | O=C(NN1C(=O)CSC1c1ccc(Cl)cc1)c1[nH]c2ccc(F)cc2c1-c1ccccc1 (stereo not given) | 35.2% | – | 36.8% | 47.9% | 94.6% | 43.3% | 52.1% | 87.2% | –

Row | SMILES | growth (OVCAR-8 ovarian) | growth (OVCAR-4 ovarian) | growth (IGROV1 ovarian) | growth (OVCAR-3 ovarian) | growth (HS 578T breast) | growth (NCI/ADR-RES ovarian) | growth (T-47D breast) | growth (SK-OV-3 ovarian) | growth (OVCAR-5 ovarian)
20 | CCOc1ccc(-c2nonc2NC(=O)c2cccc(C)c2)cc1OCC | 79.5% | – | 68.3% | 68.1% | 85.4% | 67.5% | 84.3% | 96.2% | 89.4%
21 | O=C(Nc1ccc(Cl)cc1F)c1cc(F)ccc1O | 9.44% (active) | 11.2% | – | 9.51% (active) | 1.1% (active) | 7.19% (active) | -8.15% (active) | -4.5% (active) | 27.8%
22 | COc1nc2c(c(=O)n1C)N=C1c3ccccc3C(=O)C1C(c1ccccc1)N2 (stereo not given) | 100% | – | 110% | 74.9% | 105% | 73.3% | 85.2% | 91.4% | 97.1%
23 | O=CCCCC(O)C=O (stereo not given) | 106% | 103% | 108% | 109% | 98.1% | 99.2% | 95.9% | 104% | 106%
24 | O=C(CSc1ccc2nnc(-c3cccc(F)c3)n2n1)Nc1ccc2c(c1)OCO2 | 53.4% | – | 54.8% | 48.3% | 76.4% | 48.4% | 56.2% | 100% | 113%
25 | Cn1cc(-c2ccc3ncc(-c4ccc(CC(=O)Nc5cc(C(C)(C)C)no5)cc4)nc3c2)cn1 | 37% | 31.9% | 19.3% | 49.3% | 25.9% | 43.7% | 25.5% | – | 74.6%
26 | CCOC(=O)c1cc2c(n1Cc1cc(OC)c(OC)c(OC)c1)-c1oncc1CCC2 | 16.6% | – | 33.3% | -22% (active) | 18.2% | 3.55% (active) | 74% | 11.2% | 56.2%
27 | O=C1N=c2ccccc2=C1c1sc(=Nc2ccccc2)n(Nc2ccccc2)c1O | 105% | 43.5% | 96.2% | 110% | 102% | 108% | 97.6% | – | –
28 | O=C(CN1C=NC2C(N3CCOCC3)=NC=NC21)c1cccc2ccccc12 (stereo not given) | 97% | 97.1% | 90.8% | 101% | 102% | 104% | 90.7% | – | 92%
29 | CC(=S)NC(=O)C(=O)/C=C1/NC(=O)C(=O)S1 | 106% | 106% | 109% | 122% | 107% | 103% | 107% | 122% | 107%
30 | O=c1oc2ccc(Br)cc2c(=O)n1-c1ccc(I)cc1F | 10.4% | 15.2% | 15.8% | 5.31% (active) | 0.536% (active) | 9.96% (active) | -1.18% (active) | 6.53% (active) | –
31 | COc1ccc(/C=C2\SC(=Nc3ccccc3)NC2=O)cc1 | -81.2% (active) | – | -78.2% (active) | -69.4% (active) | -47.5% (active) | -8.71% (active) | -72.8% (active) | -54.1% (active) | -77.8% (active)
32 | CCCSC1=NC2C(N(CC)C(=O)N2CC)N1/N=C/C=C/c1ccccc1[N+](=O)[O-] (stereo not given) | 33.7% | – | 29.9% | -15.8% (active) | 18.5% | 13.4% | 64.1% | – | 48%
33 | O=Nc1c(O)ccc2ccccc12.O=Nc1c(O)ccc2ccccc12.O=Nc1c([O-])ccc2ccccc12.[Fe+3] | 98.4% | – | 91.1% | 102% | 113% | 104% | 104% | 112% | 109%
34 | CN(C)/C=C1\SC(=Nc2ccc(Cl)cc2)NC1=O | 97.8% | 108% | 102% | 107% | 95.5% | 102% | 105% | 104% | –
35 | O=S(=O)(Nc1ncccn1)c1ccc(NC2Nc3nc4ccccc4nc3S2)cc1 (stereo not given) | 98.8% | 102% | 96.3% | 109% | 95.9% | 99.6% | 101% | – | 96.4%
36 | COC(=O)[C@@H]1CCCN1C(=O)[C@H]1CCCN1C(=O)[C@@H](Cc1c[nH]c2ccccc12)NC(=S)Nc1cc(C(F)(F)F)cc(C(F)(F)F)c1 | 61.3% | – | 29.2% | 47% | 11.6% | 67.1% | 37.3% | 69.6% | 60.1%
37 | O=c1oc2ccc(F)cc2c(=O)n1-c1ccc(F)cc1F | 23.3% | 11.9% | 30.1% | 4.14% (active) | 12.8% | 18.9% | -11.9% (active) | -4.73% (active) | 64.8%
38 | O=C(/C=C/c1ccccc1)c1ccc(Nc2nc(NCCO)nc(Nc3ccc(Cl)cc3)n2)cc1 | 89.1% | 73.4% | 97.3% | 59.9% | 93.1% | 91.7% | 62.7% | – | 97.7%
